From PubChem BioAssay (NCI)
“And” between values parts separate entries of the source, which are not always exact repeats. Equal values may be shown once. About 83,000 compounds went through this panel and 20% of them were active in at least one assay; those are over-represented in the sample as a whole.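 Activity criterion: percent growth below 10, measured after cells in 96-well plates were exposed to a single compound concentration for 48 hours.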 Values without a mark were called inactive. The source made the active and inactive calls.

System: MDA-MB-468 breast
Assay: NCI-60 one-dose screen, 48 h (100 = growth as untreated, 0 = no growth, -100 = all killed)
Conditions: 10 µM unless noted

SMILES	growth
O=C(CSc1nc2ccc([N+](=O)[O-])cc2[nH]1)Nc1ccc(F)c(Cl)c1	-14.9% (active)
CCOC(=O)c1cc2c(n1Cc1cc(OC)cc(OC)c1Br)-c1nc(NC(C)=O)sc1CCC2	77.7%
CC(C)(C)c1nc2c(s1)c1nc(N)ncc1c1ccc(NS(=O)(=O)c3c(F)cccc3F)c(F)c12	60.2%
COc1cc(C)cc2oc3oc(=O)c(-c4csc(-c5cc6ccccc6oc5=O)n4)cc3c(=O)c12	102%
COc1ccc(C(=O)/C=C/c2sc(Cl)nc2Cl)cc1	-13.8% (active)
COc1cc(NCC(O)CN(CC(C)C)CC(C)C)c2ncccc2c1 (stereo not given)	-19.8% (active)
C=CCSc1nnc(COc2ccc3c(C)c(Cc4ccccc4)c(=O)oc3c2C)o1	113%
CCNC(=O)Oc1ccc(/C(=C(/C)Cc2ccc(OC)cc2)c2ccc(OCCN3CCCCCC3)cc2)cc1	51.8%
O=C(CSc1cc[n+](CCCCO)c2ccccc12)n1ccc2ccccc21	108%
Cc1cn(-c2cc(NC(=O)c3cncc(C#Cc4cnc5ccc(O[C@H]6CCOC6)nn45)c3)cc(C(F)(F)F)c2)cn1	145%
C[C@@]1(C(=O)Nc2ccc(F)nc2)CCCN1c1nc(Nc2cc(C3CC3)[nH]n2)c2cccn2n1	13.1%
O=C(O)C(Cc1ccc(OS(=O)(=O)Cc2ccccc2)cc1)NS(=O)(=O)Cc1ccccc1 (stereo not given)	105% and 117%
Cn1cc(-c2nc(N)nnc2-c2c[nH]c3ccccc23)c2cc(Br)ccc21	33%
O=c1oc2c(Br)cc(Br)cc2cc1-c1cc(-c2ccc(-c3cc(-c4cc5cc(Br)cc(Br)c5oc4=O)nc(-c4cc5cc(Br)cc(Br)c5oc4=O)c3)cc2)cc(-c2cc3cc(Br)cc(Br)c3oc2=O)n1	117%
COc1cc(C2CC(c3ccc4c(c3)OCO4)=NN2C=O)cc(OC)c1OC (stereo not given)	-12.7% (active)
CCOC(=O)c1cc(C(=O)c2ccc(Br)cc2)n2ccc(/C=C/c3cc[n+](CC(=O)c4ccc(OC)cc4)cc3)cc12	66.4%
S=c1ccnc[nH]1	122%
O=C(N/N=C\c1ccc(-c2ccc(Br)cc2)o1)c1cc2oc(-c3cccc(C(F)(F)F)c3)cc2[nH]1	126%
c1ccc([I+]c2ccccc2)cc1	15.2%
COc1ccc(S(=O)(=O)N(C(C)=O)c2ccccc2/C=C/c2cc[n+]([O-])cc2)cc1	10.8%

SMILES	growth
N=C(N)c1ccc(-c2ccc(-c3ccccc3)o2)nc1	59.9%
Oc1ccccc1-c1nnc(COc2ccc(Cl)cc2Cl)o1	58.7%
CC/C(C)=C(\C)C(=O)O	106%
COc1ccc(C2CC(c3ccc4ccccc4c3)=NN2c2nc(O)c(C3=c4cc(Cl)ccc4=NC3=O)s2)cc1 (stereo not given)	-73.9% (active)
COc1ccc(Cn2cc(C(=O)N=Nc3c(O)[nH]c4c(C)cccc34)nn2)cc1	89.2%
Cc1nn(-c2ccc([N+](=O)[O-])cc2)c2ncnc(N/N=C/c3ccccc3O)c12	-16.6% (active)
O=C(Nc1ccc(OS(=O)(=O)c2ccc(F)cc2)cc1)C1CCCCCC1	102%
COc1ccc(OC)c(/C=N/Nc2ncnc3c2c(C)nn3C)c1	106%
CCc1ccc(-c2nnc(COc3ccc(-c4nc5cc(Cl)c(Cl)cc5[nH]4)cc3OC)o2)cc1	76.4%
COc1ccccc1NC1=C(Cl)C(=O)c2nc(C)ccc2C1=O	-79.7% (active)
Cc1nc2cc(Nc3nc(Cl)nc(Nc4ccc(F)cc4)n3)ccc2n1Cc1ccccc1	76.2%
Nc1cc(C(=O)NC[C@H]2CN(c3ccc(N4CCC(C(=O)O)CC4)cc3)C(=O)O2)ccc1Cl	99.4%
COc1cc(-c2cc(/C=C/C(=O)c3ccc4c(c3)OCO4)[nH]n2)cc(OC)c1OC	-4.54% (active)
CNC(=O)c1[nH]cc(-c2ccccc2)c1-c1cc(OC)c2c(c1OC)OCO2	100%
CCN(CC)CCCOc1ccc2c(c1)O/C(=C\c1cccc(OC)c1)C2=O	79.8%
COc1cc(-c2nc3ccccc3[nH]2)ccc1OCC(=O)N=Nc1c(O)[nH]c2ccc(Cl)cc12	-78.9% (active)
CN(C)CCN=c1nc2c(c(N)n1-c1ccccc1)c(=S)n(-c1ccccc1)c(=S)n2-c1ccccc1	-34.6% (active)
Cc1ccc(/C=C/CC(=O)Nc2ccc(C(=O)Nc3ccc(F)cc3N)cc2)cn1	53.5%
O=C(/C=C/C12c3ccccc3C(c3ccccc31)C1C(=O)NC(=O)C12)c1ccc(Cl)cc1 (stereo not given)	-19.5% (active)
O=C(Nc1ccc(-n2ccc3c(NC(=O)c4ccccc4)nccc32)cc1)Nc1cccc(C(F)(F)F)c1	15.5%
